Assay results: PubChem BioAssay (EPA / NIEHS)
“And” between values parts separate entries of the source, which are not always exact repeats. Equal entries are not always repeated. Inconclusive results are not listed. The source holds several records for some structures; these can differ, active in one and inactive in another. The source made the active and inactive calls. The calls were made as follows, unless noted: active = hit-call score of the fitted dose curve at least 0.9, where 1 is the maximum; inactive = score below 0.9.

Columns and labels:
[1] = target: human Retinoic Acid Receptor gamma (RARg), RARG (gene 5916) (UniProt P13631); test: ATG_RARg_TRANS: Attagene TRANS-FACTORIAL HepG2 Assay for human Retinoic Acid Receptor gamma (RARg) (AID 2283009; active = hit-call score of the fitted dose curve at least 0.9, where 1 is the maximum)
Outline: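 Readout: reporter transcript levels via RT-PCR, 6-FAM primer-extension labelling, HpaI digestion and capillary electrophoresis. Cells: HepG2 carrying transfected RARg-GAL4 chimera plus UAS reporter set. Dosing 24 h; DMSO negative control.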

[2] = target: Retinoic acid receptor RXR-alpha (Homo sapiens) (UniProt P19793); test: ATG_RXRa_TRANS: Attagene TRANS-FACTORIAL HepG2 Assay for human Retinoid X Receptor alpha (RXRa) (AID 2283012; active = hit-call score of the fitted dose curve at least 0.9, where 1 is the maximum)
Outline: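 Read-out: fluorescent reporter-transcript fragments quantified by capillary electrophoresis after RT-PCR. Transiently transfected HepG2 cells carrying GAL4-UAS reporters and NR-GAL4 chimeras were exposed to chemical for 24 h; activity scored as increase over DMSO.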

[3] = target: human Retinoid X Receptor beta (RXRb), RXRB (gene 6257) (UniProt P28702); test: ATG_RXRb_TRANS: Attagene TRANS-FACTORIAL HepG2 Assay for human Retinoid X Receptor beta (RXRb) (AID 2283013; active = hit-call score of the fitted dose curve at least 0.9, where 1 is the maximum)
Outline: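 Read-out: reporter mRNA induction via RT-PCR plus capillary electrophoresis fluorescence, analysed as signal increase relative to DMSO. Cells were human HepG2, transiently transfected with GAL4-UAS reporter constructs and chimeric receptor-Gal4 fusions, dosed for 24 h.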

[4] = target: human Thyroid Receptor alpha (THRa1), THRA (gene 7067) (UniProt P10827); test: ATG_THRa1_TRANS: Attagene TRANS-FACTORIAL HepG2 Assay for human Thyroid Receptor alpha (THRa1) (AID 2283014; active = hit-call score of the fitted dose curve at least 0.9, where 1 is the maximum)
Outline: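 HepG2 cells transiently transfected with multiplexed GAL4-UAS reporter units for exogenous chimeric THRa1-Gal4; reporter mRNA measured 24 h after dosing by RT-PCR, 6-FAM labelling, HpaI digestion and capillary electrophoresis. Gain-of-signal fitted versus DMSO baseline.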

[5] = read-out: Interleukin-1 alpha (IL1a), IL1A (gene 3552); test: BSK_BE3C_IL1a: BioMAP Diversity Plus: BE3C Assay for Interleukin-1 alpha (IL1a) Biomarker Activity (AID 2283016); conditions: primary human bronchial epithelial cells; actives raise or lower the signal
Outline: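 ELISA read-out of IL-1a from human lung bronchial epithelial primary cells, 24 h post-dose. Gain or loss of signal fitted relative to DMSO negative control.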

[6] = read-out: Monocyte Chemoattractant Protein-1 (MCP1), CCL2 (gene 6347); test: BSK_3C_MCP1: BioMAP Diversity Plus: 3C Assay for Monocyte Chemoattractant Protein-1 (MCP1) Biomarker Activity (AID 2283017); conditions: primary human endothelial cells (HUVEC); actives raise or lower the signal
Outline: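 Primary human umbilical vein endothelial cells (3C system) were exposed to test chemical for 24 h, after which MCP-1 was quantified by ELISA. Activity was fitted bidirectionally against DMSO as negative control and baseline.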

[7] = read-out: Monocyte Chemoattractant Protein-1 (MCP1), CCL2 (gene 6347); test: BSK_4H_MCP1: BioMAP Diversity Plus: 4H Assay for Monocyte Chemoattractant Protein-1 (MCP1) Biomarker Activity (AID 2283018); conditions: primary human endothelial cells (HUVEC); actives raise or lower the signal
Outline: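 HUVEC primary cells, 24 h post-dose, MCP-1 by ELISA. Gain or loss of signal fitted bidirectionally vs DMSO baseline. Cytotoxicity: SRB stain (0.1% after 10% TCA fixation), read 560 nm, parallel cultures.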

[8] = read-out: Human Leukocyte Antigen - DR isotype (HLADR), HLA-DRA (gene 3122); test: BSK_3C_HLADR: BioMAP Diversity Plus: 3C Assay for Human Leukocyte Antigen - DR isotype (HLADR) Biomarker Activity (AID 2283019); conditions: primary human endothelial cells (HUVEC); actives raise or lower the signal;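 as to outcome: ELISA of cell-surface HLA-DR on HUVEC 24 h after dosing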
Outline: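 Primary human umbilical vein endothelial cells (3C system) were dosed with compound and cell-surface HLA-DR was quantified by ELISA at 24 h. Activity was fitted bidirectionally against DMSO as negative control and baseline.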

[9] = read-out: Monokine induced gamma interferon (MIG), CXCL9 (gene 4283); test: BSK_3C_MIG: BioMAP Diversity Plus: 3C Assay for Monokine induced gamma interferon (MIG) Biomarker Activity (AID 2283021); conditions: primary human endothelial cells (HUVEC); actives raise or lower the signal;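 as to AC50: MIG protein level measured by immunoassay in the treated endothelial cultures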
Outline: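 HUVEC, 3C system; 24 h chemical exposure; MIG by ELISA; bidirectional fit vs DMSO baseline.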

[10] = target: human Vitamin D Receptor (VDR), VDR (gene 7421) (UniProt P11473); test: ATG_VDR_TRANS: Attagene TRANS-FACTORIAL HepG2 Assay for human Vitamin D Receptor (VDR) (AID 2283022; active = hit-call score of the fitted dose curve at least 0.9, where 1 is the maximum)
Outline: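 HepG2 cells were transiently transfected with multiple GAL4-UAS reporter units, so signal reflects exogenous chimeric receptor-Gal4 activity. After 24 h compound exposure, reporter mRNA was measured by RT-PCR, fluorescent labelling and capillary electrophoresis, fitted for gain of signal versus DMSO.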

[11] = BSK_3C_SRB: Viability Assessment in the BioMAP Diversity Plus: 3C Assay (AID 2283023); conditions: primary human endothelial cells (HUVEC);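 also: fitted both ways against DMSO so a hit may be signal rise or drop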
Outline: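 Primary human umbilical vein endothelial cells in the 3C system were read 24 h after compound dosing. Total protein was stained with 0.1% sulforhodamine B after 10% TCA fixation and read at 560 nm, with bidirectional fitting against DMSO as baseline.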

[12] = read-out: Matrix Metallopeptidase 1 (MMP1), MMP1 (gene 4312); test: BSK_BE3C_MMP1: BioMAP Diversity Plus: BE3C Assay for Matrix Metallopeptidase 1 (MMP1) Biomarker Activity (AID 2283024); conditions: primary human bronchial epithelial cells; actives raise or lower the signal
Outline: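 ELISA read-out of MMP1 in human lung bronchial epithelial primary cultures, 24 h post-dose; bidirectional curve fit vs DMSO baseline, gain or loss of signal scored.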

[13] = BSK_3C_Vis: BioMAP Diversity Plus: 3C Assay for Morphology Visualization (AID 2283025); conditions: primary human endothelial cells (HUVEC);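 also: fitted both ways so gain or loss versus DMSO counts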;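 as to AC50: light microscopy image of cell morphology used as background control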
Outline: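 HUVEC, 3C system; light microscopy of morphology at 24 h post-dose. Bidirectional fit vs DMSO baseline. Secondary readout, background-control function.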

[14] = read-out: Pselectin, SELP (gene 6403); test: BSK_4H_Pselectin: BioMAP Diversity Plus: 4H Assay for Pselectin Biomarker Activity (AID 2283026); conditions: primary human endothelial cells (HUVEC); actives raise or lower the signal
Outline: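 HUVEC, 24 h chemical exposure; P-selectin read by ELISA. Bidirectional curve fit vs DMSO baseline; gain or loss of signal scored.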

[15] = BSK_4H_SRB: Viability Assessment in the BioMAP Diversity Plus: 4H Assay (AID 2283027); conditions: primary human endothelial cells (HUVEC);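 also: cells exposed to compound for 24 h before staining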;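 as to AC50: curves fitted both ways versus DMSO so AC50 may be loss or gain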
Outline: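 Cytotoxicity readout: sulforhodamine B (0.1%) staining of total protein after 10% TCA fixation, measured at 560 nm in human umbilical vein endothelium at 24 h. DMSO set the baseline; fitting was bidirectional.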

[16] = BSK_BE3C_SRB: Viability Assessment in the BioMAP Diversity Plus: BE3C Assay (AID 2283028); conditions: primary human bronchial epithelial cells;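 as to AC50: fitted both ways so AC50 may mark signal gain or loss versus DMSO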
Outline: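 Human primary bronchial epithelial cells were exposed to test chemicals for 24 h. Total protein in parallel cultures was then measured by staining with 0.1% sulforhodamine B after 10% TCA fixation, with absorbance read at 560 nm. Activity was fitted bidirectionally against DMSO.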

[17] = read-out: Thrombomodulin, THBD (gene 7056); test: BSK_3C_Thrombomodulin: BioMAP Diversity Plus: 3C Assay for Thrombomodulin Biomarker Activity (AID 2283029); conditions: primary human endothelial cells (HUVEC); actives raise or lower the signal
Outline: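 HUVEC, 3C conditions; compound 24 h; thrombomodulin by ELISA; bidirectional curve fit vs DMSO baseline; parallel SRB total-protein staining for cytotoxicity.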

[18] = read-out: E-selectin (Homo sapiens) (UniProt P16581); test: BSK_3C_Eselectin: BioMAP Diversity Plus: 3C Assay for Eselectin Biomarker Activity (AID 2283015); conditions: primary human endothelial cells (HUVEC); actives raise or lower the signal;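 also: cell surface E-selectin protein quantified by ELISA 24 h after dosing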
Outline: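 Primary human umbilical vein endothelial cells (3C system) were dosed with chemical and cell-surface E-selectin measured by ELISA 24 h later. Bidirectional curve fitting used DMSO as negative control and baseline.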

[19] = read-out: Interleukin-8 (IL8), CXCL8 (gene 3576); test: BSK_3C_IL8: BioMAP Diversity Plus: 3C Assay for Interleukin-8 (IL8) Biomarker Activity (AID 2283020); conditions: primary human endothelial cells (HUVEC); actives raise or lower the signal
Outline: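 HUVEC, 3C stimulation; 24 h compound exposure; IL-8 read by ELISA; gain or loss of signal fitted relative to DMSO control.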

Sequence of human Retinoid X Receptor beta (RXRb), RXRB (gene 6257) (P28702 whole entry, looked up, the tested form may be a part): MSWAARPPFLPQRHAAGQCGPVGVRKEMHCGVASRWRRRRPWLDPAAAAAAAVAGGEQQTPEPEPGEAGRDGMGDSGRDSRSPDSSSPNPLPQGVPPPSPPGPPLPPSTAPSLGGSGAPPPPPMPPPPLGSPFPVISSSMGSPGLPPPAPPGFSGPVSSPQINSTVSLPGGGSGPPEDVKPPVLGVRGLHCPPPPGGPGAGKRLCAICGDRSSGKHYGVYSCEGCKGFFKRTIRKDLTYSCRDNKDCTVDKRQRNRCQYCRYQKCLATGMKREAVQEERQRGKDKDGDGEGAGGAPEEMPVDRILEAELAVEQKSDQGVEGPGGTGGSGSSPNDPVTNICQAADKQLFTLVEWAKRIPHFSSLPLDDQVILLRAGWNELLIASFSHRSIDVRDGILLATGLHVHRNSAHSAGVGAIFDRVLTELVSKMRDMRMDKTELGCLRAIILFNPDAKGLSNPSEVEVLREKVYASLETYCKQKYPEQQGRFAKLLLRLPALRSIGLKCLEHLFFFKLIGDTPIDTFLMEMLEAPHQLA
Sequence of human Retinoic Acid Receptor gamma (RARg), RARG (gene 5916) (P13631 whole entry, looked up, the tested form may be a part): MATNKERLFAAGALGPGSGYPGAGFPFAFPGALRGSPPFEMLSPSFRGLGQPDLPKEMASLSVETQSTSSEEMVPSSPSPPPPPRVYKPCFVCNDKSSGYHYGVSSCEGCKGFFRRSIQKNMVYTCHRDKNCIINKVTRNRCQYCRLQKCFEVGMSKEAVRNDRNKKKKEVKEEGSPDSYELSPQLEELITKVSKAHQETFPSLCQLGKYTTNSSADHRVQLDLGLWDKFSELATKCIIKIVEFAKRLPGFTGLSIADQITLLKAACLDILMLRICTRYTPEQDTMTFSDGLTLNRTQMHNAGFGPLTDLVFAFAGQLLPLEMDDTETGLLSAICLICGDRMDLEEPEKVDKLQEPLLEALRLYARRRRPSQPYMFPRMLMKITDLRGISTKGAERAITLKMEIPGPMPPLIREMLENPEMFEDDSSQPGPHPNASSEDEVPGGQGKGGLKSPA
Sequence of human Thyroid Receptor alpha (THRa1), THRA (gene 7067) (P10827 whole entry, looked up, the tested form may be a part): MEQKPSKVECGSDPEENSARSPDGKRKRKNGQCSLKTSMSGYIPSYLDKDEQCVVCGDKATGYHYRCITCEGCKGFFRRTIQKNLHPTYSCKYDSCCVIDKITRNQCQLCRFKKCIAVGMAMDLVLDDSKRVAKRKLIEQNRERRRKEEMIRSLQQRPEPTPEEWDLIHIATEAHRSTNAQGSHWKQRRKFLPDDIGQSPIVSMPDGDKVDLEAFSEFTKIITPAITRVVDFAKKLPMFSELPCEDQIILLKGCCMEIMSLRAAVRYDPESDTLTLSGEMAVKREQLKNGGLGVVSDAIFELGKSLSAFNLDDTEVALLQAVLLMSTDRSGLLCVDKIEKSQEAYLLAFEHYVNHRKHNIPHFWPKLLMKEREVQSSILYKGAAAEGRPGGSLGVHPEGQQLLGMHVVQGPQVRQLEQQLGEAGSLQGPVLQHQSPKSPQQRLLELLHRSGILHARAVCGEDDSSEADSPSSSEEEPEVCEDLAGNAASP
Sequence of human Vitamin D Receptor (VDR), VDR (gene 7421) (P11473 whole entry, looked up, the tested form may be a part): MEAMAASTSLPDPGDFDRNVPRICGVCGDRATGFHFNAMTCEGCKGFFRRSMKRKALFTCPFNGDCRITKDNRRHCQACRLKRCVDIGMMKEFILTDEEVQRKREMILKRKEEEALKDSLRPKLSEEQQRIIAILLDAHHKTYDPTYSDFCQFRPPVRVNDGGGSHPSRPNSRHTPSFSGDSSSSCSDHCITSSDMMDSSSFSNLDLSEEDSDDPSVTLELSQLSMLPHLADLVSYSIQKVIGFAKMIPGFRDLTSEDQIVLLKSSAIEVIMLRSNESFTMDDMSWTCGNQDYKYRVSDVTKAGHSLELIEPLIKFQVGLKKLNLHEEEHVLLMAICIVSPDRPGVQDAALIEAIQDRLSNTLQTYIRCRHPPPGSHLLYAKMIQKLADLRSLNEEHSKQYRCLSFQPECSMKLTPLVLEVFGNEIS
Sequence of Retinoic acid receptor RXR-alpha (Homo sapiens) (P19793 whole entry, looked up, the tested form may be a part): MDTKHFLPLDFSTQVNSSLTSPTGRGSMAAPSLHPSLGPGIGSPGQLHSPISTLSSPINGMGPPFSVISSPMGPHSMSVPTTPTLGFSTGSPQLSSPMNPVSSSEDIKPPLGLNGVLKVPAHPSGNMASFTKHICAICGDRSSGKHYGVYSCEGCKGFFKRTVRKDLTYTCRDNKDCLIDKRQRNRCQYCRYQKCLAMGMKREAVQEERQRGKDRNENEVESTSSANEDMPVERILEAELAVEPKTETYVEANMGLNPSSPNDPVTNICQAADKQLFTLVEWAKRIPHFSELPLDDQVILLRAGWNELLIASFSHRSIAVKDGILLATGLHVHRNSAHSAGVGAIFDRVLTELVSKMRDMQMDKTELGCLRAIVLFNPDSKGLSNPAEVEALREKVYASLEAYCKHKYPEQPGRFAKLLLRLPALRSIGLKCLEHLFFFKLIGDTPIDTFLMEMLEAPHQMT
Sequence of E-selectin (Homo sapiens) (P16581 whole entry, looked up): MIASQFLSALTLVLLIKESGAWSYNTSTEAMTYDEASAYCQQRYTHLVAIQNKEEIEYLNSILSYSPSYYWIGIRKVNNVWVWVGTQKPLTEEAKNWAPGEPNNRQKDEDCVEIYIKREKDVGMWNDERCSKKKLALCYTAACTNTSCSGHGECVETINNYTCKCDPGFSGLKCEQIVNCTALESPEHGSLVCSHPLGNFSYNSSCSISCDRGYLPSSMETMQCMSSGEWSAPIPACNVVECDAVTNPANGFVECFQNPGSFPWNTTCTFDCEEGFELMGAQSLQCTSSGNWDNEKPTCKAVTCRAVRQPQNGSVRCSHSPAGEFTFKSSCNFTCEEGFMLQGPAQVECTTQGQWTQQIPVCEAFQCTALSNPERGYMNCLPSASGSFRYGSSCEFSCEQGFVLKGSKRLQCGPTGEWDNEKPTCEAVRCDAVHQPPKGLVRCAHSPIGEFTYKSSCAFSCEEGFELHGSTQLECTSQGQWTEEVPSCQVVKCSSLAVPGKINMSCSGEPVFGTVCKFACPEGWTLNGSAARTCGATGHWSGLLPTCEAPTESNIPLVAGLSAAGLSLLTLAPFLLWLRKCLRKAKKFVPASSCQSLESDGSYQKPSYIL

Q: Which outcome [1] does the source give for `O=[N+]([O-])c1cc(C(F)(F)F)c(Cl)c([N+](=O)[O-])c1Nc1ncc(C(F)(F)F)cc1Cl` here?
A: inactive

Q: And the outcome [2]?
A: inactive

Q: And the outcome [3]?
A: inactive

Q: And the outcome [4]?
A: inactive

Q: And the AC50 [5]?
A: 1.95 µM (active) and 6.28 µM (active)

Q: And the AC50 [6]?
A: 3.5 µM (active) and 4.23 µM (active)

Q: What about the AC50 [7] of the same compound?
A: 738 nM (active) and 3.46 µM (active)

Q: And the AC50 [8]?
A: 919 nM (active) and 1.74 µM (active)

Q: What about the AC50 [9] of the same compound?
A: 3.73 µM (active) and 5.09 µM (active)

Q: And the outcome [10]?
A: inactive

Q: And the AC50 [11]?
A: 1.49 µM (active)

Q: And the outcome [11]?
A: inactive

Q: What about the AC50 [12] of the same compound?
A: 3.93 µM (active)

Q: And the AC50 [13]?
A: 1.5 µM (active) and 2.12 µM (active)

Q: What about the AC50 [14] of the same compound?
A: 1.18 µM (active) and 2.13 µM (active)

Q: What about the AC50 [15] of the same compound?
A: 1 µM (active) and 2.39 µM (active)

Q: And the AC50 [16]?
A: 1.79 µM (active) and 4.1 µM (active)

Q: What about the AC50 [17] of the same compound?
A: 774 nM (active) and 2.49 µM (active)

Q: For `FC(F)C(F)(F)OCC(Cn1cncn1)c1ccc(Cl)cc1Cl` (stereo not given), which outcome [1] is on record?
A: inactive

Q: What about the outcome [2] of the same compound?
A: inactive

Q: What about the outcome [4] of the same compound?
A: inactive

Q: What about the outcome [5] of the same compound?
A: inactive

Q: What about the outcome [6] of the same compound?
A: inactive

Q: And the AC50 [7]?
A: 23.2 µM (active)

Q: And the AC50 [8]?
A: 26.9 µM (active)

Q: What about the outcome [9] of the same compound?
A: inactive

Q: And the AC50 [11]?
A: 20 µM (active)

Q: What about the outcome [12] of the same compound?
A: inactive

Q: And the AC50 [13]?
A: 39 µM (active)

Q: What about the AC50 [14] of the same compound?
A: 33.7 µM (active)

Q: And the outcome [15]?
A: inactive

Q: What about the outcome [16] of the same compound?
A: inactive

Q: And the outcome [17]?
A: inactive

Q: Which results are given for `Nc1nc(N)nc(NC2CC2)n1`?
A: outcome [1]: inactive; outcome [2]: inactive; outcome [3]: inactive; outcome [6]: inactive; outcome [7]: inactive; outcome [8]: inactive; outcome [9]: inactive; outcome [11]: inactive; outcome [12]: inactive; outcome [13]: inactive; outcome [14]: inactive; outcome [15]: inactive; outcome [16]: inactive; outcome [17]: inactive

Q: Which outcome [1] does the source give for `CNc1cnn(-c2cccc(C(F)(F)F)c2)c(=O)c1Cl` here?
A: inactive

Q: What about the outcome [3] of the same compound?
A: inactive

Q: What about the outcome [4] of the same compound?
A: inactive

Q: What about the outcome [18] of the same compound?
A: inactive

Q: What about the outcome [6] of the same compound?
A: inactive

Q: What about the outcome [7] of the same compound?
A: inactive

Q: And the AC50 [8]?
A: 3.97 µM (active)

Q: What about the outcome [19] of the same compound?
A: inactive

Q: What about the outcome [9] of the same compound?
A: inactive

Q: And the outcome [11]?
A: inactive

Q: And the outcome [12]?
A: inactive

Q: And the outcome [13]?
A: inactive

Q: What about the outcome [14] of the same compound?
A: inactive

Q: What about the outcome [15] of the same compound?
A: inactive

Q: And the outcome [16]?
A: inactive

Q: What about the outcome [17] of the same compound?
A: inactive

Q: For `CSc1nc(NC(C)C)nc(NC(C)C)n1`, which outcome [1] is on record?
A: inactive

Q: And the outcome [2]?
A: inactive

Q: And the outcome [3]?
A: inactive

Q: And the outcome [6]?
A: inactive

Q: And the outcome [7]?
A: inactive

Q: And the outcome [8]?
A: inactive

Q: What about the outcome [9] of the same compound?
A: inactive

Q: And the outcome [10]?
A: inactive

Q: And the AC50 [11]?
A: 14 µM (active)

Q: What about the outcome [12] of the same compound?
A: inactive

Q: And the outcome [13]?
A: inactive

Q: What about the outcome [14] of the same compound?
A: inactive

Q: What about the outcome [15] of the same compound?
A: inactive

Q: And the outcome [16]?
A: inactive

Q: And the outcome [17]?
A: inactive

Q: With `CN1COCN(Cc2cnc(Cl)s2)C1=N[N+](=O)[O-]` as the compound, how does the outcome [1] read?
A: inactive

Q: And the outcome [2]?
A: inactive

Q: And the outcome [3]?
A: inactive

Q: And the outcome [4]?
A: inactive

Q: What about the outcome [18] of the same compound?
A: inactive

Q: And the outcome [6]?
A: inactive

Q: And the outcome [7]?
A: inactive

Q: And the outcome [8]?
A: inactive

Q: What about the outcome [9] of the same compound?
A: inactive

Q: What about the outcome [10] of the same compound?
A: inactive

Q: And the outcome [11]?
A: inactive

Q: And the outcome [12]?
A: inactive

Q: And the outcome [13]?
A: inactive

Q: What about the outcome [14] of the same compound?
A: inactive

Q: What about the outcome [15] of the same compound?
A: inactive

Q: And the outcome [16]?
A: inactive

Q: And the outcome [17]?
A: inactive
